PubChem BioAssay (EPA / NIEHS)
Inconclusive results are not listed. Calls of active or inactive are those of the source. The calls were made as follows, unless noted: active = hit-call score of the fitted dose curve at least 0.9, where 1 is the maximum; inconclusive = response in the unintended direction; inactive = score below 0.9.

Experiments:
[1] = ATG_TAL_CIS: Attagene CIS-FACTORIAL HepG2 Assay for human TAL Basal Promoter (AID 2282966; active = hit-call score of the fitted dose curve at least 0.9, where 1 is the maximum; inactive = score below 0.9;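 also: background control endpoint measuring basal TAL promoter reporter mRNA not a specific factor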); settings: HepG2 Attagene cis-factorial TAL promoter reporter; actives raise or lower the signal
Summary of the method: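 After 24 hours of chemical exposure, transfected HepG2 cells yielded RNA that was converted to 6-FAM-labelled, HpaI-digested reporter fragments for capillary electrophoresis. Values derive from bidirectional fitting against DMSO controls.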

[2] = ATG_TGFb_CIS: Attagene CIS-FACTORIAL HepG2 Assay for human Transforming Growth Factor (TGF) (AID 2282967; active = hit-call score of the fitted dose curve at least 0.9, where 1 is the maximum; inactive = score below 0.9); settings: HepG2 Attagene CIS TGFb reporter, mRNA transcription; actives raise or lower the signal
Summary of the method: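 Multiplexed cis-reporter HepG2 system, 24 h treatment; mRNA induction read by fluorescence after RT-PCR and CE; DMSO negative control, bidirectional curve fitting.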

[3] = molecular target: Nuclear receptor subfamily 1 group I member 3 (Homo sapiens) (UniProt Q14994); assay: ATG_CAR_TRANS: Attagene TRANS-FACTORIAL HepG2 Assay for human Constitutive Androstane Receptor (CAR) (AID 2282969); settings: HepG2 Attagene TRANS-FACTORIAL CAR reporter;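 also: activators raise reporter mRNA above DMSO so AC50 marks induction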
Summary of the method: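 Transiently transfected HepG2, multiplex TRANS reporters (CAR-Gal4 chimera driving GAL4-UAS reporter). 24 h dosing. Readout: reporter transcript by RT-PCR + capillary electrophoresis, fluorescence intensity; positive direction vs DMSO.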

[4] = molecular target: Estrogen receptor (Homo sapiens) (UniProt P03372); assay: ATG_ERa_TRANS: Attagene TRANS-FACTORIAL HepG2 Assay for human Estrogen Receptor alpha (ERa) (AID 2282970); settings: HepG2 Attagene TRANS ERa GAL4 reporter, mRNA
Summary of the method: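 Liver-derived HepG2 cells expressing chimeric nuclear receptor-Gal4 proteins from transient transfection were exposed for 24 hours. Gain of reporter mRNA signal versus DMSO, read by capillary electrophoresis of FAM-labelled PCR products, was recorded.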

[5] = molecular target: Steroid hormone receptor ERR1 (Homo sapiens) (UniProt P11474); assay: ATG_ERRa_TRANS: Attagene TRANS-FACTORIAL HepG2 Assay for human Estrogen-Related Receptor alpha (ERRa) (AID 2282971); settings: HepG2 Attagene TRANS reporter, ERRa transactivation
Summary of the method: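 Reporter transcript induction was quantified by RT-PCR and capillary electrophoresis of FAM-labelled, HpaI-cut products after 24 h treatment of HepG2 cells carrying transiently transfected GAL4-UAS reporter units and an exogenous ERRa-Gal4 fusion; activity scored as increase over DMSO.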

[6] = molecular target: X-box-binding protein 1 (Homo sapiens) (UniProt P17861); assay: ATG_Xbp1_CIS: Attagene CIS-FACTORIAL HepG2 Assay for human X-box Binding Protein 1 (XBP1) (AID 2282972; active = hit-call score of the fitted dose curve at least 0.9, where 1 is the maximum; inactive = score below 0.9); settings: HepG2 XBP1 cis-element reporter, Attagene multiplex; actives raise or lower the signal
Summary of the method: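 Human hepatoma HepG2, cis-element reporter system, 24 h treatment; mRNA quantified by RT-PCR/CE fluorescence; fit relative to DMSO.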

[7] = molecular target: Estrogen-related receptor gamma (Homo sapiens) (UniProt P62508); assay: ATG_ERRg_TRANS: Attagene TRANS-FACTORIAL HepG2 Assay for human Estrogen-Related Receptor gamma (ERRg) (AID 2282977); settings: HepG2 Attagene TRANS reporter, ERRg transactivation;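 also: hits increase reporter signal over DMSO so potencies reflect activators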
Summary of the method: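 Induction of reporter transcripts through a chimeric NR-Gal4 protein is quantified in transfected human HepG2 liver cells after 24 h chemical exposure, using RT-PCR with capillary electrophoresis detection and DMSO as baseline.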

[8] = ATG_M_06_TRANS: Attagene TRANS-FACTORIAL HepG2 Assay for M06 Transcription Factor (Internal Marker) (AID 2282983); settings: HepG2 Attagene TRANS M06 internal marker reporter
Summary of the method: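 Background control endpoint: reporter mRNA from transiently transfected HepG2 after 24 h dosing, detected by RT-PCR with capillary electrophoresis fluorescence. Analysed for gain versus DMSO.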

[9] = ATG_M_32_TRANS: Attagene TRANS-FACTORIAL HepG2 Assay for M32 Transcription Factor (Internal Marker) (AID 2282984); settings: HepG2 Attagene TRANS M32 internal marker reporter;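 also: transcript level of a background control reporter unit measured by RT-PCR and capillary electrophoresis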
Summary of the method: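 Internal-marker readout from a multiplexed transcription reporter panel. HepG2 cells were transfected with GAL4-UAS reporter units, treated 24 hours, and reporter transcript levels determined by fluorescence after RT-PCR and capillary separation.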

[10] = molecular target: Nuclear receptor subfamily 4 group A member 2 (Homo sapiens) (UniProt P43354); assay: ATG_NURR1_TRANS: Attagene TRANS-FACTORIAL HepG2 Assay for human Nuclear Receptor Related Protein 1 (NURR1) (AID 2282985); settings: HepG2 Attagene TRANS reporter, mRNA readout
Summary of the method: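 Endpoint: reporter mRNA increase relative to DMSO. HepG2 cells transfected with reporter units, treated 24 h; RNA processed by RT-PCR, labelling, HpaI digestion and capillary electrophoresis.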

[11] = molecular target: Transcriptional activator Myb (Homo sapiens) (UniProt P10242); assay: ATG_Myb_CIS: Attagene CIS-FACTORIAL HepG2 Assay for human Myeloblastosis (Myb) Proto-Oncogene Transcription Factor (AID 2282986; active = hit-call score of the fitted dose curve at least 0.9, where 1 is the maximum; inactive = score below 0.9); settings: HepG2 Attagene CIS-FACTORIAL Myb reporter transcription; actives raise or lower the signal
Summary of the method: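 Endogenous transcription factor activity at a Myb-responsive cis element is reported in human liver HepG2 cells after 24 h chemical treatment. Reporter mRNA is detected by RT-PCR and capillary electrophoresis fluorescence, with DMSO as baseline.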

[12] = molecular target: Nuclear respiratory factor 1 (Homo sapiens) (UniProt Q16656); assay: ATG_NRF1_CIS: Attagene CIS-FACTORIAL HepG2 Assay for human Nuclear Respiratory Factor 1 (NRF1) Orphan Gene (AID 2282987; active = hit-call score of the fitted dose curve at least 0.9, where 1 is the maximum; inactive = score below 0.9); settings: HepG2 NRF1 cis-element reporter, Attagene multiplex; actives raise or lower the signal
Summary of the method: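 Human hepatoma HepG2 cells carrying transfected promoter-regulated reporter units were incubated with test chemicals for 24 h. Reporter transcripts were measured by RT-PCR plus capillary electrophoresis, and endpoints derived by bidirectional fitting with DMSO as baseline.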

[13] = molecular target: Hepatocyte nuclear factor 4-alpha (Homo sapiens) (UniProt P41235); assay: ATG_HNF4a_TRANS: Attagene TRANS-FACTORIAL HepG2 Assay for human Hepatocyte Nuclear Factor 4 alpha (HNF4a) (AID 2282982); settings: HepG2 HNF4a transactivation reporter, mRNA readout
Summary of the method: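 Endpoint reflects transcriptional activation of a GAL4-UAS reporter by an HNF4a-GAL4 chimera in transfected HepG2 cells, 24 h post-dosing. Fluorescence from RT-PCR products separated by capillary electrophoresis; DMSO baseline.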

[14] = molecular target: Glucocorticoid receptor (Homo sapiens) (UniProt P04150); assay: ATG_GR_TRANS: Attagene TRANS-FACTORIAL HepG2 Assay for human Glucocorticoid Receptor (GR) (AID 2282978); settings: HepG2 Attagene TRANS GR reporter, mRNA transcription;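 also: activators score as hits since higher reporter transcript over DMSO is fitted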
Summary of the method: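 Multiplexed TRANS reporter system, HepG2; 24 h exposure; RNA → oligo(dT) RT → reporter-specific PCR → 6-FAM primer extension → HpaI cut → CE fluorescence. Gain-of-signal vs DMSO.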

[15] = molecular target: Bile acid receptor (Homo sapiens) (UniProt Q96RI1); assay: ATG_FXR_TRANS: Attagene TRANS-FACTORIAL HepG2 Assay for Farnesoid X Receptor (FXR) (AID 2282979); settings: HepG2 Attagene TRANS FXR-GAL4 reporter transcription;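 also: hits raise reporter mRNA above DMSO so AC50 marks FXR activation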
Summary of the method: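 Transient transfection of HepG2 with multiplexed GAL4-UAS reporter units; exogenous FXR-GAL4 chimera. Dose 24 h → TriZol RNA → oligo(dT) RT → PCR, 6-FAM primer extension, HpaI cut → CE. Gain vs DMSO.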

[16] = molecular target: Oxysterols receptor LXR-beta (Homo sapiens) (UniProt P55055); assay: ATG_LXRb_TRANS: Attagene TRANS-FACTORIAL HepG2 Assay for human Liver X Receptor beta (LXRb) (AID 2282981); settings: HepG2 Attagene TRANS GAL4-LXRb reporter, mRNA
Summary of the method: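 Multiplexed reporter assay, HepG2, 24 h dosing. Fluorescence of labelled RT-PCR products after capillary electrophoresis gives transcript level; positive fitting direction relative to DMSO.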

[17] = ATG_M_19_TRANS: Attagene TRANS-FACTORIAL HepG2 Assay for M19 Transcription Factor (Internal Marker) (AID 2282974); settings: HepG2 Attagene TRANS-FACTORIAL M19 internal marker reporter
Summary of the method: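 After transfection of HepG2 with GAL4-UAS-driven reporter constructs, cells are dosed for 24 h. Total RNA is reverse-transcribed, reporter sequences PCR-amplified and labelled, then HpaI-digested and sized by capillary electrophoresis.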

[18] = ATG_GAL4_TRANS: Attagene TRANS-FACTORIAL HepG2 Assay for GAL4 (Internal Marker) (AID 2282976); settings: HepG2 Attagene TRANS GAL4 internal marker reporter
Summary of the method: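 First, HepG2 cells were transfected with reporter units under GAL4-UAS control. Next, they were treated with chemical for 24 h. Finally, RNA was reverse-transcribed, PCR-amplified, FAM-labelled and resolved by capillary electrophoresis, with induction scored against DMSO.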

[19] = molecular target: Oxysterols receptor LXR-alpha (Homo sapiens) (UniProt Q13133); assay: ATG_LXRa_TRANS: Attagene TRANS-FACTORIAL HepG2 Assay for human Liver X Receptor alpha (LXRa) (AID 2282980); settings: HepG2 Attagene TRANS reporter, LXRa transactivation
Summary of the method: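 Transfect HepG2 with GAL4-UAS multiplex reporter constructs (TRANS format, chimeric receptor-GAL4); treat 24 h; extract RNA, reverse-transcribe, PCR-amplify, FAM-label, HpaI-digest; resolve fragments by capillary electrophoresis. Upward response vs DMSO.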

[20] = ATG_VDRE_CIS: Attagene CIS-FACTORIAL HepG2 Assay for human Vitamin D Receptor Element (VDRE) (AID 2282968; active = hit-call score of the fitted dose curve at least 0.9, where 1 is the maximum; inactive = score below 0.9); settings: HepG2 VDRE cis-reporter transcription, actives raise or lower the signal
Summary of the method: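 Compounds were applied for 24 h to HepG2 cells transfected with promoter-regulated reporter units. Total RNA was reverse-transcribed, and reporter amplicons were fluorescently labelled and sized by capillary electrophoresis.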

Measured: AC50

Sequence of Oxysterols receptor LXR-beta (Homo sapiens) (P55055 whole entry, looked up, the tested form may be a part): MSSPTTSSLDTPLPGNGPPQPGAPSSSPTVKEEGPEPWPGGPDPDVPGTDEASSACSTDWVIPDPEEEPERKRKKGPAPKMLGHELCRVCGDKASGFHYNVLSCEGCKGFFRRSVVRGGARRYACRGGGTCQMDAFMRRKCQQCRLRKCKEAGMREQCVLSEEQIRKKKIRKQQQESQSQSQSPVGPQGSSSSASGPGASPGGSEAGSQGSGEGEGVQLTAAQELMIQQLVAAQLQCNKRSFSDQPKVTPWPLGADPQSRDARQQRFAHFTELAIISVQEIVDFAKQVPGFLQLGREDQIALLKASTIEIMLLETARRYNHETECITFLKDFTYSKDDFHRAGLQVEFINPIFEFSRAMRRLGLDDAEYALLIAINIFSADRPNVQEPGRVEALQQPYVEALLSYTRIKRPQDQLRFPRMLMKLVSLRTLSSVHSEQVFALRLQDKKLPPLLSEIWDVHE
Sequence of Estrogen receptor (Homo sapiens) (P03372 whole entry, looked up, the tested form may be a part): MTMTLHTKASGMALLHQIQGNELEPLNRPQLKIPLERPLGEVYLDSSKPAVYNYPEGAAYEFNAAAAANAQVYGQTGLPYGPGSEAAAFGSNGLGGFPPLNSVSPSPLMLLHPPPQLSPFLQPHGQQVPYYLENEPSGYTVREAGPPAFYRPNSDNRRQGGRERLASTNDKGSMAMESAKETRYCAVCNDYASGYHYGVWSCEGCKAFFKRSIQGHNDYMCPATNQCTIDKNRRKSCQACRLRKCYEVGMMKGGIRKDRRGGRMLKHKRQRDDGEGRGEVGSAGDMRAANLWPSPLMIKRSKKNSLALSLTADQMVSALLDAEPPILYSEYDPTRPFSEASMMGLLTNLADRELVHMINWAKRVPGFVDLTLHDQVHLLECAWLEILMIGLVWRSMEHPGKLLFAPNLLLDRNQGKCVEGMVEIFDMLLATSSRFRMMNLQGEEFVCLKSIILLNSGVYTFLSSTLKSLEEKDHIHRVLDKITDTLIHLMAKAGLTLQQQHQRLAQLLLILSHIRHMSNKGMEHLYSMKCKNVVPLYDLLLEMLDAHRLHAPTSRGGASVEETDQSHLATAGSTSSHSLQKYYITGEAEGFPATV
Sequence of Transcriptional activator Myb (Homo sapiens) (P10242 whole entry, looked up): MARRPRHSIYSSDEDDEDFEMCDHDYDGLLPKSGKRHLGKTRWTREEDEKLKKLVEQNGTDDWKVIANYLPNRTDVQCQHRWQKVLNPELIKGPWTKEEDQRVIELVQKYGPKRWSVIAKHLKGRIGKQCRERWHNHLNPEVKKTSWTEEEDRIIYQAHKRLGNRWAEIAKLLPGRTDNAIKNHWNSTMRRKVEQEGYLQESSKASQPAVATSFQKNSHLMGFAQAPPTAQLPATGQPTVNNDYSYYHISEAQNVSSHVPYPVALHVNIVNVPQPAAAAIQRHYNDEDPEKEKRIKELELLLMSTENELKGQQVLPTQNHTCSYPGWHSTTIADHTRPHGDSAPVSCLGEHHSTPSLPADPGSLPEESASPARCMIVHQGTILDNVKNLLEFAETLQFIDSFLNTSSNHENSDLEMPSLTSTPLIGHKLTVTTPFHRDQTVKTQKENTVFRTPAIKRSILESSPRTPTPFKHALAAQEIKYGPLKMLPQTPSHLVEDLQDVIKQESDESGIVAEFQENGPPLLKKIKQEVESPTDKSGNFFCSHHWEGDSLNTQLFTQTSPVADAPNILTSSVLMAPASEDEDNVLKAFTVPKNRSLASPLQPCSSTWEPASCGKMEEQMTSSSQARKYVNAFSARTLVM
Sequence of Estrogen-related receptor gamma (Homo sapiens) (P62508 whole entry, looked up, the tested form may be a part): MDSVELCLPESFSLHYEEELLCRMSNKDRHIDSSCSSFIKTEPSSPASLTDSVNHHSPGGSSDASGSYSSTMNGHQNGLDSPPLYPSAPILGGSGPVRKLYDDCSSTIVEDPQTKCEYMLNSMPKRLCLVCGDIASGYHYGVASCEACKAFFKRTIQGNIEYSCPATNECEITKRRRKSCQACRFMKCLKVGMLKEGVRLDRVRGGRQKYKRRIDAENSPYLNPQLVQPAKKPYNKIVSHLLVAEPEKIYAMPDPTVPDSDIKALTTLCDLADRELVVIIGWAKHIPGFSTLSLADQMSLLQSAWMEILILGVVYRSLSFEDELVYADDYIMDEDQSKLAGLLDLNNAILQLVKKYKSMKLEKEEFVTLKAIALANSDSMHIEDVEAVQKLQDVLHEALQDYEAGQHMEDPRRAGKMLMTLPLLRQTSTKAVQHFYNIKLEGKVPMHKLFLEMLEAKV
Sequence of Oxysterols receptor LXR-alpha (Homo sapiens) (Q13133 whole entry, looked up, the tested form may be a part): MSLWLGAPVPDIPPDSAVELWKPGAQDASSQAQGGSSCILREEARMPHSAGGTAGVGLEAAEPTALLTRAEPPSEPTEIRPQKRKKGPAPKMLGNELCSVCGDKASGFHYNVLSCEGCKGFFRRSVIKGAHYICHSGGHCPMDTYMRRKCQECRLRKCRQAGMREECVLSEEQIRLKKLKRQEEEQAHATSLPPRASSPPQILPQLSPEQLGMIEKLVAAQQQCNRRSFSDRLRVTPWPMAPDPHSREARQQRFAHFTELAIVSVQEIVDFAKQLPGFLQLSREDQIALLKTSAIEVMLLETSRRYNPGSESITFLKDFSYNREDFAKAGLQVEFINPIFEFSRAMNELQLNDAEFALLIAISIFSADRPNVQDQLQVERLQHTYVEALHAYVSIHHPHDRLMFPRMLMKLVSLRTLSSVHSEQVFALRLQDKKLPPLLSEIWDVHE
Sequence of Nuclear respiratory factor 1 (Homo sapiens) (Q16656 whole entry, looked up): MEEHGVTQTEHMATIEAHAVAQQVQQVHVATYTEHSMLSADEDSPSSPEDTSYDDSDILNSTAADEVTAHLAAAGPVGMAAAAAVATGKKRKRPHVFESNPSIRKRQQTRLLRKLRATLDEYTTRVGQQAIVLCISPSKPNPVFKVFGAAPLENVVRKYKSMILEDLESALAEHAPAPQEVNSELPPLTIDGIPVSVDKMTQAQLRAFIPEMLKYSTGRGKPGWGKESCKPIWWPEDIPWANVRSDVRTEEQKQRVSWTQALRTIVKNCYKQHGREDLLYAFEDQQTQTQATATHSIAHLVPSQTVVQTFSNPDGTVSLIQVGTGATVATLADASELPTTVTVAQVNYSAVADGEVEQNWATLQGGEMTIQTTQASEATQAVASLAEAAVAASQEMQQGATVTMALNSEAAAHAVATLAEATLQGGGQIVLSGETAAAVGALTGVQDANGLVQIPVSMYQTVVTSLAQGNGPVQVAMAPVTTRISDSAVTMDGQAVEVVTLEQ
Sequence of Steroid hormone receptor ERR1 (Homo sapiens) (P11474 whole entry, looked up, the tested form may be a part): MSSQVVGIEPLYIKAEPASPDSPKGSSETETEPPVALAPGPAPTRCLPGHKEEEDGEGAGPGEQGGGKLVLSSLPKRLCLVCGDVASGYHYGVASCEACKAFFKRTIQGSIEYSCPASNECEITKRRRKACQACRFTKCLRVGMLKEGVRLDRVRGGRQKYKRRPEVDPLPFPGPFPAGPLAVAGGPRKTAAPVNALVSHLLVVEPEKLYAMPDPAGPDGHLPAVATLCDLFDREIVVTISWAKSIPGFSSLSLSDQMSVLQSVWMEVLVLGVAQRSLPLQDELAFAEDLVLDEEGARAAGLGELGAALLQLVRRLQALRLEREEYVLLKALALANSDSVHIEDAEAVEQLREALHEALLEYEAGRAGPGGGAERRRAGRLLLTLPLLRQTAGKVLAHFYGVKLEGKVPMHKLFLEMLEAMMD
Sequence of Hepatocyte nuclear factor 4-alpha (Homo sapiens) (P41235 whole entry, looked up, the tested form may be a part): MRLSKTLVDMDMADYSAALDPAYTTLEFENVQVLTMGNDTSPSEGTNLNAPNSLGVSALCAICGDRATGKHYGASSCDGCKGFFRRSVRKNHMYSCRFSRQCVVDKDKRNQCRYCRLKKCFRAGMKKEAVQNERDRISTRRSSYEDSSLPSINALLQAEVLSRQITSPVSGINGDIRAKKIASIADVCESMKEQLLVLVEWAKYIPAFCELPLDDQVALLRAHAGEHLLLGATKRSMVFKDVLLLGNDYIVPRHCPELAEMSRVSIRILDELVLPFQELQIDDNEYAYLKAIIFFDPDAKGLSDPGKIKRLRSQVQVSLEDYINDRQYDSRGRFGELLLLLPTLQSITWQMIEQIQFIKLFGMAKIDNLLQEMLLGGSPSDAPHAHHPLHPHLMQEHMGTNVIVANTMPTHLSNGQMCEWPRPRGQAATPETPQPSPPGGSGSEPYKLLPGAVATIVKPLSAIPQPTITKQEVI
Sequence of Nuclear receptor subfamily 1 group I member 3 (Homo sapiens) (Q14994 whole entry, looked up, the tested form may be a part): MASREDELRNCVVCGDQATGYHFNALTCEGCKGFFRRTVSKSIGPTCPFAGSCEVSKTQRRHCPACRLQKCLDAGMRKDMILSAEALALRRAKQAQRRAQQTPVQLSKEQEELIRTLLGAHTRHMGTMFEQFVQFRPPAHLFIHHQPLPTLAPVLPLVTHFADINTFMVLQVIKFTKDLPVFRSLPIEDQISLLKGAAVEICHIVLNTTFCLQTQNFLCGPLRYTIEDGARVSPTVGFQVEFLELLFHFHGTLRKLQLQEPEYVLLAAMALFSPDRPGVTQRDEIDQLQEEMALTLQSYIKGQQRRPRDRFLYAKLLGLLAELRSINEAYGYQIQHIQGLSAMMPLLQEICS
Sequence of Nuclear receptor subfamily 4 group A member 2 (Homo sapiens) (P43354 whole entry, looked up): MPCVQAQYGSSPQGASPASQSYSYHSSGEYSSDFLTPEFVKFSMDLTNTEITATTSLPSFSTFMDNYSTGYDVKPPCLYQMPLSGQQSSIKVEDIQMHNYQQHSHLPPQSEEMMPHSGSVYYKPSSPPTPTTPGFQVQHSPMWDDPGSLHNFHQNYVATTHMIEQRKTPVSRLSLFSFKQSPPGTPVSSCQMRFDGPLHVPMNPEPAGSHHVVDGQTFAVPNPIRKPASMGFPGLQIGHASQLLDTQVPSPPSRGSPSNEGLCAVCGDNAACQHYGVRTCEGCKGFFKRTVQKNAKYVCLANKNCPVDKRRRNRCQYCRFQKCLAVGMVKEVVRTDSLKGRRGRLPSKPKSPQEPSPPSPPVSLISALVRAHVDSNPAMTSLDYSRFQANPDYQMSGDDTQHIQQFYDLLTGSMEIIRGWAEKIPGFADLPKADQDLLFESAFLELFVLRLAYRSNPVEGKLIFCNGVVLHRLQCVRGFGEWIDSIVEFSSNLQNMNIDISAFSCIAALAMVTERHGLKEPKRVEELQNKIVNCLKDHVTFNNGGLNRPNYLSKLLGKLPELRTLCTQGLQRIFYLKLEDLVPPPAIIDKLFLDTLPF

Cc1ccc(N/N=c2\c(=O)cc/c(=N/Nc3ccc(S(=O)(=O)O)cc3)c2=O)c(C)c1
active: [4] 100 µM
not listed: [13] | [14] | [15] | [16] | [17] | [18] | [19] | [20]
inactive: all other assays above

O=C(C=Cc1ccccc1)OCc1ccccc1
inactive: [1] | [2] | [4] | [6] | [13] | [8] | [9] | [10] | [12]

c1ccc(CCCc2ccncc2)cc1
not listed: [3] | [5] | [7] | [17] | [18] | [19] | [20]
inactive: all other assays above

Cc1c(C)c([N+](=O)[O-])c(C(C)(C)C)c([N+](=O)[O-])c1C
active: [10] 9.67 µM
not listed: [7] | [13] | [14] | [15] | [17] | [18] | [19] | [20]
inactive: all other assays above

CCCCCC/C=C/C=O
not listed: [3] | [4] | [8] | [10] | [15] | [20]
inactive: all other assays above

Cc1cccc(OCCOc2cccc(C)c2)c1
inactive: [1] | [2] | [3] | [4] | [5] | [6] | [17] | [16] | [9] | [11] | [12]

C[C@]12C=CC(=O)C=C1CC[C@@H]1[C@@H]2[C@@H](O)C[C@@]2(C)[C@H]1CC[C@]2(O)C(=O)CO
inactive: [1] | [2] | [5] | [6] | [18] | [16] | [8] | [10] | [11] | [12]

C=C[Si](OC(C)=O)(OC(C)=O)OC(C)=O
inactive: [1] | [2] | [3] | [6] | [17] | [18] | [19] | [16] | [9] | [11] | [12]

CC(C)=CC1CC(C)CCO1 (stereo not given)
inactive: [1] | [2] | [20] | [6] | [13] | [8] | [11] | [12]

CCCCCCCCCCCCCCCC(=O)OCC
not listed: [3] | [5] | [7] | [8] | [13] | [15] | [20]
inactive: all other assays above

CC(C)(C)c1ccc(-c2ccc(C(C)(C)C)cc2)cc1
inactive: [1] | [2] | [4] | [6] | [19] | [16] | [13] | [8] | [9] | [11] | [12]

CC=CCO
inactive: [1] | [2] | [20] | [6] | [14] | [15] | [8] | [9] | [10] | [11] | [12]

O=Nc1ccc(O)cc1
active: [4] 48.5 µM
inactive: [1] | [2] | [6] | [14] | [13] | [8] | [9] | [10] | [11] | [12]

CC(C)CCCC(C)CC=O (stereo not given)
inactive: [1] | [2] | [4] | [6] | [17] | [8] | [9] | [10] | [11] | [12]

COC(=O)c1ccc2cc(C(=O)OC)ccc2c1
not listed: [3] | [14] | [15] | [17] | [18] | [20]
inactive: all other assays above

OC1CCCCCCCCCCC1
inactive: [1] | [2] | [6] | [14] | [8] | [11] | [12]
active: [4] 10.6 µM

CCCCCCOC(=O)C(C)CC (stereo not given)
not listed: [8] | [10] | [16] | [20]
inactive: all other assays above

c1ccc2c(c1)ccc1ncccc12
not listed: [3] | [7] | [9] | [15] | [16] | [19] | [20]
inactive: all other assays above

Cc1oncc1C(=O)Nc1ccc(C(F)(F)F)cc1
not listed: [3] | [5] | [7] | [14] | [17] | [19] | [20]
inactive: all other assays above
